The values below come from PubChem BioAssay (Tox21).

Results filed as inconclusive are left out. A call without a number means that no potency is given here. Active and inactive are the calls of the source. Unless noted, calls follow the shape of the dose curve; as a rule, active = well fitted cell-killing curve with a large enough effect in the repeat runs; inconclusive = weak or mixed curves; inactive = no such curve, though single readings can be large or run the other way.

Test system in one test: not listed separately
Kind of test: qHTS assay to identify small molecule agonists of the peroxisome proliferator-activated receptor delta (PPARd) signaling pathway - cell viability counter screen (AID 743211). Also: nearly all actives have a fitted effect of over 55% in size. The note with it: PPARd-bla HEK293H viability, CellTiter-Glo luminescence, 17 h; series mostly up to 62.6 µM. The method in brief: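 In the same wells used for beta-lactamase reporter measurement, cytotoxicity is scored by CellTiter-Glo. HEK293H PPARd-bla cells receive compound for 17 h at 37C following a 5 h settling period.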
(qHTS replaces the single test concentration by a dilution series.)
Take `CN(CC1(C)CCCO1)S(=O)(=O)c1ccc(Cl)c(S(N)(=O)=O)c1` (stereo not given): the Potency result was “inactive”.
With `OCc1ccccc1O`, the Potency entry is “inactive”.
Regarding `CN1C(=O)CC(c2ccccc2)C1=O` (stereo not given), the Potency result is “inactive”.
On to `Cc1c(C(=O)NCCO)[n+](=O)c2ccccc2n1[O-]`, for which the Potency entry was “inactive”.
Regarding `O=S(=O)(O)C(F)(F)F`, the Potency result is “inactive”.
On the same count and under the same terms, for `CCCCC1CCC(=O)O1` (stereo not given) the value was “inactive”.
Take `CCOc1ccc(NC(N)=O)cc1`: the Potency result is “inactive”.
For `NC/C=C/C(=O)O`, the Potency entry was “inactive”.
As for `CCCCCCCCCC#N`, the Potency result is “inactive”.
As to `CCCCC(=O)O[C@]1(C(=O)CO)[C@H](C)C[C@H]2[C@@H]3CCC4=CC(=O)C=C[C@]4(C)[C@@]3(F)[C@@H](O)C[C@@]21C`, the Potency result is “inactive”.
The same measure, in the same setting: for `CCCCCOc1ccc(C2SC(=O)NC2=O)cc1OCC` (stereo not given) the value was “inactive”.
As for `CC(C)CC(=O)OCc1ccccc1`, the Potency entry was “inactive”.
On to `CC/C=C\CCOC(=O)C(C)C`, for which the Potency entry was “inactive”.
With `CCNCCO`, the Potency result is “inactive”.
Turning to `CCCCNc1ccc(C(=O)OCCN(CC)CC)cc1`, the Potency result is “inactive”.
`CCOC(=O)NCCC[Si](OCC)(OCC)OCC`: the Potency entry is “inactive”.
Take `Cc1ccc([N+](=O)[O-])c(N)c1`: the Potency result is “inactive”.
Still for that read-out and setting: for `N#Cc1ccc(C(c2ccc(C#N)cc2)n2cncn2)cc1` the value was “inactive”; for `O=C1CCC(C2CCCCC2)CC1`, “inactive”; for `CCCCCCCCOC(=O)CCCCCCCCC(=O)OCCCCCCCC`, “inactive”.
Turning to `OCCN(CCO)c1ccccc1`, the Potency result was “inactive”.
Still for that read-out and setting: for `OCC(CBr)(CBr)CBr` the value was “inactive”.
As to `CCCNC(C)C(=O)Nc1c(C)csc1C(=O)OC` (stereo not given), the Potency result was “inactive”.
As to `CC1=C(O)C(=O)OC1C` (stereo not given), the Potency entry is “inactive”.
On the same count and under the same terms, for `O=C1CCCc2ccccc21` the value was “inactive”; for `COC(C)CCO` (stereo not given), “inactive”.
With `CCCc1c2oc(C(=O)O)cc(=O)c2cc2c(=O)cc(C(=O)O)n(CC)c12`, the Potency result was “inactive”.
As to `CN1CCN(c2c(F)cc3c(=O)c(C(=O)O)cn(CCF)c3c2F)CC1`, the Potency entry is “inactive”.
`CC(C)Nc1nc(N)nc(Cl)n1`: the Potency result is “inactive”.
`CC(=O)N[C@@H](CC(C)C)C(=O)O`: the Potency result is “inactive”.
As to `CCCS(=O)c1ccc2nc(NC(=O)OC)[nH]c2c1` (stereo not given), the Potency entry is “inactive”.
In the case of `COc1cc(Cl)ccc1Cl`, the Potency entry is “inactive”.
For `O=C1N(c2ccccc2)c2ccccc2C1(Cc1ccncc1)Cc1ccncc1`, the Potency result is “inactive”.
Still for that read-out and setting: in the case of `C1CCOC1` it was “inactive”.

The target of a further test is Peroxisome proliferator-activated receptor delta (Homo sapiens) (UniProt Q03181). Kind of test: qHTS assay to identify small molecule agonists of the peroxisome proliferator-activated receptor delta (PPARd) signaling pathway (AID 743212; calls by dose curve). The settings on record: HEK293H PPARd-UAS-bla, beta-lactamase FRET ratio, 17 h; series mostly up to 62.6 µM. Summed up: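 Beta-lactamase reporter read by fluorescence (LiveBLAzer B/G FRET, 2 h, room temperature). Test agents, in DMSO, incubated at 37 C with PPARd-bla HEK293H cells.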
Chain of Peroxisome proliferator-activated receptor delta (Homo sapiens) (Q03181 whole entry, looked up): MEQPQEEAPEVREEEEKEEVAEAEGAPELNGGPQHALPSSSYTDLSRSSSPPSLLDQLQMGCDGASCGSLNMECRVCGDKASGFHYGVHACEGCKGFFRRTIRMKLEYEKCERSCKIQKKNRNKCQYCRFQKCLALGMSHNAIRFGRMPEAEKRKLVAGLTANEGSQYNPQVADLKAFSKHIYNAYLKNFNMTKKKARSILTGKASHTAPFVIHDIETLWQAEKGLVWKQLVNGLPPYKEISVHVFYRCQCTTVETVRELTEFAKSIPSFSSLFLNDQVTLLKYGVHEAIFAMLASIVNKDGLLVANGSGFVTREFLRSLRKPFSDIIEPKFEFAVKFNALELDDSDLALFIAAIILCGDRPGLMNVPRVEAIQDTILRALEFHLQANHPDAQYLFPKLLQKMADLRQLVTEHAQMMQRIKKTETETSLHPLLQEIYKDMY
Regarding `CN(CC1(C)CCCO1)S(=O)(=O)c1ccc(Cl)c(S(N)(=O)=O)c1` (stereo not given), the result was inactive.
For `Cc1c(C(=O)NCCO)[n+](=O)c2ccccc2n1[O-]`, the outcome was inactive.
Turning to `O=S(=O)(O)C(F)(F)F`, the outcome was inactive.
As to `NC/C=C/C(=O)O`, the result was inactive.
On to `CCCCCCCCCC#N`, for which the result was inactive.
Same read-out and setting: for `CC(C)CC(=O)OCc1ccccc1` the value was “inactive”; for `CC/C=C\CCOC(=O)C(C)C`, “inactive”; for `CN(CCCN1c2ccccc2CCc2ccccc21)CC(=O)c1ccc(Cl)cc1`, “inactive”.
As for `CCNCCO`, the result was inactive.
For `CCCCNc1ccc(C(=O)OCCN(CC)CC)cc1`, the outcome was inactive.
With `CCOC(=O)NCCC[Si](OCC)(OCC)OCC`, the outcome was inactive.
Regarding `Cc1ccc([N+](=O)[O-])c(N)c1`, the outcome was inactive.
For `N#Cc1ccc(C(c2ccc(C#N)cc2)n2cncn2)cc1`, the outcome was inactive.
Still for that read-out and setting: for `O=C1CCC(C2CCCCC2)CC1` the value was “inactive”; for `NC(=O)NS(=O)(=O)c1ccc(Cl)cc1`, “inactive”.
Turning to `CCCCCCCCOC(=O)CCCCCCCCC(=O)OCCCCCCCC`, the result was inactive.
On to `OCC(CBr)(CBr)CBr`, for which the outcome was inactive.
`CC1=C(O)C(=O)OC1C` (stereo not given): the result was inactive.
Regarding `O=C1CCCc2ccccc21`, the outcome was inactive.
As for `CCCc1c2oc(C(=O)O)cc(=O)c2cc2c(=O)cc(C(=O)O)n(CC)c12`, the outcome was inactive.
Turning to `CN1CCN(c2c(F)cc3c(=O)c(C(=O)O)cn(CCF)c3c2F)CC1`, the result was inactive.
For the compound `CC(C)Nc1nc(N)nc(Cl)n1`, the result was inactive.
`CC(=O)N[C@@H](CC(C)C)C(=O)O`: the result was inactive.
Still for that read-out and setting: for `CCCS(=O)c1ccc2nc(NC(=O)OC)[nH]c2c1` (stereo not given) the value was “inactive”; for `COc1cc(Cl)ccc1Cl`, “inactive”; for `O=C1N(c2ccccc2)c2ccccc2C1(Cc1ccncc1)Cc1ccncc1`, “inactive”.
